Sampled rows, rich in hits. Any-hit rate of the full collection: about 7.2%.
RE007 growth inh = less growth of the S. pombe RE007 Vpr strain. 360,000 tested, 0.21% active. S. pombe RE007 Vpr strain, BacTiter-Glo ATP luminescence, 24 h. Potency, µM (titrated, usually from 92.2 µM), for the others: top-dose activity change, negative = less growth, actives largely listed as inhibitors. AID 651644; active means well fitted falling curve with a large enough effect; inconclusive means small, poorly fitted or top-dose-only effect; inactive means no such curve, though single readings can be large or run the other way; further: nearly all actives have a fitted effect of over 50% in size
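Fission yeast strain RE007, carrying one chromosomally integrated HIV-1 vpr copy, was seeded at OD 0.01 in PMG+AL medium with 23 nL pinned compound. After 24 h at 30 °C and 99% humidity, viability was read by BacTiter-Glo luminescence.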
Lassa entry inh = inhibitors of Lassa virus binding or cell entry; Lassa virus pseudotype entry inhibition, cell reporter; Potency, µM (titrated, usually from 37.9 µM), for inactives: at the highest dose activity change, negative = inhibition, actives largely listed as inhibitors; 300,000 tested, 1.2% active; AID 540256; calls by dose curve; tested in HEK293 cells; further: nearly all actives have a fitted effect of over 50% in size
FMDV antiviral = antivirals against foot and mouth disease virus | FMDV antiviral cell-based qHTS | Potency, µM (doses to about 57.9 µM), inactives show at the highest dose activity change, negative = inhibition, actives largely listed as inhibitors | 410,000 tested, 1.2% active; calls by dose curve; tested in HEK293T cells; further: read-out not given here; nearly all actives have a fitted effect of over 45% in size
HCV inh = inhibitors of hepatitis C virus infection; Huh7.5.1 HCVcc-Cre infection, luciferase reporter, 44 h; Potency, µM (series often up to 41.8 µM), without a hit: at the highest dose activity change, negative = inhibition, most hits filed as inhibitors; 340,000 tested, 3.4% active; AID 651820
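Antiviral activity was scored by luciferase reporter output from cells infected with HCVcc-Cre (~0.5 moi) in presence of compound, 44 h infection period, cells seeded 1,000/well 4 h prior.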
MARV entry inh = Marburg virus entry inhibition; Marburg virus pseudotyped entry inhibition, cell reporter; Potency, µM (top dose mostly 37.8 µM), for inactives: at the top dose activity change, negative = inhibition, usual class: inhibitors; 300,000 tested, 1.8% active; calls by dose curve; tested in HEK293 cells
Sm TGR block = blocks Schistosoma mansoni thioredoxin glutathione reductase; Q962Y6; purified TGR, DTNB reduction, TNB absorbance 405 nm; Potency, µM (series often up to 114 µM), for inactives: at the top dose activity change, negative = inhibition, most hits filed as inhibitors; 360,000 tested, 3% active; further: nearly all actives have a fitted effect of over 60% in size
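First, TGR (20 nM dispensed) and NADPH were mixed with compound. Second, a 15 min room-temperature incubation followed. Third, further NADPH and then DTNB were added to start the reaction. Finally, TNB absorbance was monitored kinetically.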
Starred values were filed as active, the others as inactive; [ ] = dose if it differs, or a comment. Unless noted, the call rests on the fitted dose curve; in most records, active means well fitted curve in the direction sought with a large enough effect; inconclusive means small, poorly fitted or top-dose-only effect, or another doubt; inactive means no such curve, though single readings can be large; an effect the other way counts as inactive or inconclusive. On the % scale 0 is the no-effect control and ±100 the full control effect; potency means the concentration at half of the fitted maximal effect.

Screening CCOC(=O)C1=C(O)/C(=C\c2ccc(O)c(OCC)c2)N=C1C returned RE007 growth inh -10%, FMDV antiviral -4%, HCV inh 18% and Sm TGR block 40µM*.
`CCOC(=O)C1CCCN(c2c(C(=O)c3ccccc3)cnc3ccc(F)cc23)C1` (stereo unspecified) gave FMDV antiviral 0%, MARV entry inh inconclusive and Sm TGR block 2%.
Cc1ccsc1CN(C(=O)c1oc2ccc(F)cc2c1C)C1CCS(=O)(=O)C1 (stereo unspecified) was read as Lassa entry inh inconclusive, FMDV antiviral -20%, MARV entry inh -12%[46.1 µM] and Sm TGR block -1%.
`CCC(=O)N1N=C(c2ccc(NS(=O)(=O)c3ccccc3)cc2)CC1c1ccco1` (stereo unspecified) gave RE007 growth inh -11%, FMDV antiviral -10% and HCV inh 11µM*.
Screening COc1ccc(-c2cc(OC)c3c(C)oc(C)c3c(=O)c2)cc1OC returned RE007 growth inh -9%, Lassa entry inh inconclusive, FMDV antiviral -8%, HCV inh inconclusive, MARV entry inh -4% and Sm TGR block 50µM*.
`COc1cc2c(cc1OC)[C@@H]1O[C@](c3ccsc3)(C2)Oc2cc(C)n(-c3ccccc3)c(=O)c21` gave Sm TGR block -16%[22.9 µM].
For COc1ccc(C(=O)OCc2ccccc2F)cc1S(=O)(=O)N1CCCC1 the results were RE007 growth inh 2%, Lassa entry inh -11%, FMDV antiviral -2%, HCV inh inconclusive, MARV entry inh inconclusive and Sm TGR block -1%.
For COC(=O)c1ccc(CSc2ccc3nnc(-c4cccnc4)n3n2)o1 the results were HCV inh 14%, MARV entry inh 7% and Sm TGR block 40µM*.
Cc1ccc(CNC(=O)CCSCc2cnn(-c3ccccc3)c2-n2cccc2)cc1 was read as Lassa entry inh 3%[46.1 µM], FMDV antiviral -8%, MARV entry inh inconclusive and Sm TGR block -14%.
CN(C)CCN(CC1CCCN(Cc2ccccc2F)C1)C(=O)c1ccc(Cl)cc1 (stereo unspecified) was read as RE007 growth inh -10%, Lassa entry inh inconclusive, FMDV antiviral 16%, HCV inh inconclusive, MARV entry inh 8.9µM* and Sm TGR block -3%.
Screening O=c1[nH]c2ccc(Cl)cc2c(-c2ccccc2)c1N1CCN(CCO)CC1 returned RE007 growth inh -24%, Lassa entry inh inconclusive, FMDV antiviral -24%, HCV inh inconclusive, MARV entry inh 10µM* and Sm TGR block -3%.
Cc1c(C(=O)NCCc2ccc(Cl)cc2)sc2nc3n(c(=O)c12)CCCC3 was read as Lassa entry inh inconclusive, FMDV antiviral -21% and Sm TGR block 45µM*.
Screening O=C1C=CC(=O)N1c1cccc(-c2ccccc2)c1 returned RE007 growth inh 2.5µM*, Lassa entry inh inconclusive, FMDV antiviral -4%, HCV inh 7%, MARV entry inh -4% and Sm TGR block 0.71µM*.
`CC1=C(C(=O)O)N2C(=O)C(NC(=O)CCCC(=O)O)C2SC1` (stereo unspecified) gave RE007 growth inh inconclusive, Lassa entry inh -1%, FMDV antiviral -12%, HCV inh 6%, MARV entry inh inconclusive and Sm TGR block 11%.
Screening O=c1[nH]nc(CNc2ccc(C(F)(F)F)cc2)c2ccccc12 returned RE007 growth inh 8%, FMDV antiviral -11%, HCV inh -12% and Sm TGR block -2%.
For N#C/C(=C/c1cn(-c2ccccc2)nc1-c1cccc(OCc2ccccc2)c1)C(=O)NCCCn1ccnc1 the results were RE007 growth inh 1%, Lassa entry inh inconclusive, FMDV antiviral 0%, HCV inh inconclusive, MARV entry inh 11µM* and Sm TGR block -5%.
`Cn1nnnc1Sc1ncnc2scc(-c3cc4ccccc4o3)c12` gave FMDV antiviral 18µM* and Sm TGR block -21%.

Screens deposited in PubChem BioAssay by National Center for Advancing Translational Sciences (NCATS).
